Laboratory results from PubChem BioAssay AID602346 (Broad Institute, 2012).
About 1,200 (0.35%) of roughly 340,000 compounds were called active. This is one part of a sample in which actives are shown more often than they occur. Values without a mark were called inactive. Cut-off read from the data, not from the text of the source: active = inhibition above about 50% (passing the limit was not always enough); inconclusive = no clear call, values can overlap the other calls; inactive = below about 31%.

Test: blockers of Vif multimerization in cells – imaging, HEK293T, single point, primary screen (AID 602346)
Conditions: Vif self-association by quenched fluorescence, 24 h, at 7.49 µM, stronger effect = higher value

Compound | inhibition
CC1CCN(c2ccc3c(c2)S(=O)(=O)c2cc(C(=O)O)ccc2C3=O)CC1 | -0.214%
Cc1ccc(CNC(=O)c2cccc3c2C(=O)c2ccc(N4CCC(C)CC4)cc2S3(=O)=O)cc1 | 111% (active)
COc1ccc(-c2nc3cnccn3c2NC2CCCCC2)cc1-c1cccc(Cl)c1 | 51.8% (active)
COc1ccccc1N1CCN(Cc2cc(OC)c3c(c2)OCO3)CC1 | -1.02%
Cn1c(NC(=O)c2ccccc2)nc2ccccc21 | -0.44%
O=c1[nH]c2ccccc2n1C1CCN(CCOc2ccccc2)CC1 | -4.07%
CN(C)CCNC(=O)c1cccc(-c2cnc3c(NC=O)cc(-c4cccc(C(F)(F)F)c4)cn23)c1 | 5.61%
Cc1ccc(-c2cnc(C(O)c3cc(Cl)cc(Cl)c3)[nH]2)cc1 (centres undefined) | -6.84%
CC1(C(=O)Nc2cccc(Oc3ccccc3)c2)CCN1Cc1ccccc1Cl (centres undefined) | 1.11%
O=C(O)c1ccccc1-c1ccccc1C(=O)Nc1nccs1 | 13.1%
Cc1ccc(C)c(N2CCN(S(=O)(=O)c3c(C)[nH]c(C)c3C(=O)N3CCCC3)CC2)c1 | 1.25%
O=C(COC(=O)c1ccccc1)Nc1cccc(S(=O)(=O)N2CCOCC2)c1 | 6.23%
CC(=O)Nc1cc(-c2ccccc2F)cn2c(-c3cccc(C(F)(F)F)c3)cnc12 | -25.4%
C[C@H]([C@@H](O)[C@@H](O)[C@@H](C)C(C)(C)C)[C@H]1CC[C@H]2C3CC[C@H]4C[C@H](OS(=O)(=O)O)[C@@H](OS(=O)(=O)O)C[C@]4(C)[C@H]3CC[C@]12C (some centres undefined) | 9.95%
COc1ccc(NC(=O)C2Cc3c(-c4ccc5c(c4)OCO5)ccnc3O2)cn1 (centres undefined) | -5.58%
O=C(COC(=O)/C=C/c1ccc(Br)o1)Nc1cccc(S(=O)(=O)N2CCOCC2)c1 | 72.1% (active)
CC(=O)Nc1cccc(-c2ccnc3c2CC(C)(C(=O)NCc2ccccc2)O3)c1 (centres undefined) | -11.2%
COc1ccc(-c2nn(-c3ccccc3)cc2/C=C\C(=O)N2CCOCC2)cc1[N+](=O)[O-] | 1.35%
NC(c1csc(NC(=O)Nc2ccccc2Oc2ccccc2)n1)c1ccccc1Cl (centres undefined) | -9.54%
C/C(=N\NC(=O)c1ccc2ccccc2c1)c1cccnc1 | -7.71%
COC(=O)c1ccc(NCc2cc(O)ccc2O)cc1 | 101% (active)
CCc1nc2c(OCc3ccc(Cl)cc3Cl)cccn2c1N(C)C(=O)C(C)C | -10.6%
CCOC(=O)[C@H]1Nc2ccc(Cl)cc2[C@@H]2[C@H]1C1CC(c3ccccc31)N2C(=O)OCc1ccccc1 (some centres undefined) | 2.38%
CC(=O)Oc1ccc(Cn2c(C)c(C(=O)NCc3ccc(C#N)cc3)sc2=O)cc1 | 1.95%
COc1cccc(CNc2nc(NCc3ccccc3OC)nc3ccsc23)c1 | -2.52%
COC(=O)c1cc(S(=O)(=O)N2CCN(c3cc(C)ccc3C)CC2)c[nH]1 | 51.4% (active)
Cc1ccccc1Cn1c(C)c(C(=O)NCc2cccc(C(F)(F)F)c2)sc1=O | -7.14%

Compound | inhibition
C#CCN(C[C@@H]1[C@@H](OC(=O)NC2CC2)[C@@H](OC(=O)NC2CC2)Cn2c(=O)ccc(=O)n21)S(=O)(=O)c1ccc(C)cc1 | -0.284%
COc1ccc(Cc2nnc(SCC(=O)Nc3ccc(C)c(C)c3)o2)cc1OC | 3.15%
NC(=S)NN=Cc1ccc(OC(=O)COc2cc(Cl)c(Cl)cc2Cl)cn1 | 4.39%
C[C@H]1CN([C@@H](C)CO)C(=O)c2cc(C3=CCCCC3)cnc2O[C@@H]1CN(C)C(=O)Cc1ccccc1 | -21%
COCC(=O)Nc1c(I)c(C(=O)NCC(O)CO)c(I)c(C(=O)N(C)CC(O)CO)c1I (centres undefined) | -1.59%
COc1cccc(-c2cnc3c(NC(C)=O)cc(-c4cccc(NC(C)=O)c4)cn23)c1 | -4.77%
COc1ccc(/C=C/C(=O)c2c(O)cc(OC)cc2OC)cc1 | -16.7%
COc1ccc(C2CC(c3ccc([N+](=O)[O-])cc3)=NN2C(C)=O)cc1 (centres undefined) | 1.95%
COc1ccc(-c2ccc(C(=O)NCCN3CCOCC3)c3occc23)c(C)c1 | -8.68%
Cc1ccc(CNC(=O)c2ccc3c(c2)S(=O)(=O)c2ccccc2C3=O)cc1 | 5.37%
COc1ccccc1CNC(=O)c1cc(-c2cc(Cl)ccc2C)n[nH]1 | 20.2%
CCc1ccc(OCC(=O)NCC(c2ccc(Cl)cc2)N2CCCCC2)cc1 (centres undefined) | 58.2% (active)
COc1ccc(C(=O)N2CCCCC2c2cc(C(=O)Nc3ccccc3)no2)cc1 (centres undefined) | 13.8%
C=CCn1nc(C(=O)OCC)cc1-c1sc(NC(=O)c2ccccc2)nc1C | -3.36%
O=C(COc1ccccc1Cl)Nc1ccc(C(=O)c2ccc(C(=O)O)cc2)cc1 | 21.3%
COc1ccc(C(=O)N[C@H](C(=O)NCc2ccccc2)C(C)C)cc1 | 4.63%
NC(c1csc(NC(=O)Nc2cccc(C(F)(F)F)c2)n1)C1CCCCC1 (centres undefined) | -1.56%
COc1ccc(OC)c(NC(=O)COC(=O)Cc2ccsc2)c1 | 9.67%
C=C(C)C(=O)O[C@H]1C/C(C)=C\C(=O)/C=C(\C)[C@H](O)[C@@H]2OC(=O)C(=C)[C@@H]21 | 136% (active)
Cc1nc2c(OCc3ccc(Cl)cc3Cl)cccn2c1N(C)CC1CC1 | -14%
COc1cccc(NC(=O)CSc2nnc(Cc3ccc(OC)c(OC)c3)o2)c1 | 60.1% (active)
CCc1cc(-c2nnn(CCC3COCCO3)c2CC)ccc1-c1cn(Cc2ccc3ccccc3c2)nn1 (centres undefined) | -19.8%
CC(C)=CCc1ccc(O)c(=O)cc1C(C)C | 114% (active)
CCc1nc2c(OCCC3CCCCC3)cccn2c1N(C)C(=O)c1ccco1 | 3.23%
COCOCCn1cc(CN2CCS(=O)(=O)N(Cc3ccc(-c4ccccc4)cc3)C(CC(C)C)C2=O)nn1 (centres undefined) | 15.8%
O=C1C=C(NS(=O)(=O)c2ccccc2)C(=O)c2ccccc21 | 5.11%
Cc1ccc(C(=O)N/C(=C\c2ccc(F)cc2)C(=O)NCCN2CCOCC2)cc1 | 4.18%
